This passage reports Potency results from PubChem BioAssay (NCATS).

Inconclusive results are not listed. Entries that show only a call come without a potency. Active and inactive are the calls of the source. Calls come from the whole dose curve.

The assay deals with Nucleoprotein (Lymphocytic choriomeningitis virus (strain Armstrong)) (UniProt P09992). In words: qHTS for Inhibitors of the Functional Ribonucleoprotein Complex (vRNP) of Lymphocytic Choriomeningitis Arenaviruses (LCMV): LCMV Primary Screen - GLuc reporter signal (AID 1347086). Note: nearly all actives have a fitted effect of over 70% in size. To be noted: LCMV minigenome vRNP cell assay, Gaussia luciferase reporter; series mostly up to 57.5 µM. In general terms: qHTS replaces the single test concentration by a dilution series.
Nucleoprotein (Lymphocytic choriomeningitis virus (strain Armstrong)), sequence (P09992 whole entry, looked up): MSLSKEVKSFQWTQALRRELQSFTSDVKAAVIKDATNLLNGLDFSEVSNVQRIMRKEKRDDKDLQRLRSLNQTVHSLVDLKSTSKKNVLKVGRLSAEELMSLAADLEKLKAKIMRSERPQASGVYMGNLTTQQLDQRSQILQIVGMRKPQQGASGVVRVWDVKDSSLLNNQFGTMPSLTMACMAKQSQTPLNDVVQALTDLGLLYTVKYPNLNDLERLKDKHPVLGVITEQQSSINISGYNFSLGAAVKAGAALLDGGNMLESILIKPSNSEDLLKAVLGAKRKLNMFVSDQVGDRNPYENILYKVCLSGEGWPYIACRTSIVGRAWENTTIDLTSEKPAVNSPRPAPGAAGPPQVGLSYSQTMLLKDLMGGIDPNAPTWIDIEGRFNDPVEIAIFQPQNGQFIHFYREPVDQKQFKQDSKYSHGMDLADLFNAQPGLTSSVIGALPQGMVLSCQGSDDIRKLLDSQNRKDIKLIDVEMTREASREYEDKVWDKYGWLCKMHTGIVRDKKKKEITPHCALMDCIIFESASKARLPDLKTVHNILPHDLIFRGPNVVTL
`CN1CCN(C2Cc3ccccc3Sc3ccc(Cl)cc32)CC1` (stereo not given): the Potency result was “inactive”.
As for `Nc1ccc(S(=O)(=O)Nc2nccs2)cc1`, the entry is “inactive”; as for `O=C1CC2(CCCC2)CC(=O)N1CCNCC1COc2ccccc2O1` (stereo not given), “inactive”.
Next, `N[C@H](C(=O)O)[C@@H](O)c1ccc(O)c(O)c1`: “inactive”; `CCN(CCCCOC(=O)c1ccc(OC)c(OC)c1)C(C)Cc1ccc(OC)cc1` (stereo not given): “inactive”; `Cc1oc(-c2ccccc2)nc1CCC(=O)c1ccc(CC2SC(=O)NC2=O)cc1` (stereo not given): “inactive”.
As for `Cc1c(Cl)cccc1Nc1ccccc1C(=O)O`, the entry is “inactive”.
Turning to `COc1ccccc1N1CCN(CC(O)COc2cccc3ccccc23)CC1` (stereo not given), the Potency entry was “inactive”.
Next, `O=C(Nc1ccc([N+](=O)[O-])cc1)Nc1ccc([N+](=O)[O-])cc1`: “inactive”; `COc1cc(N)c(Cl)cc1C(=O)NC1CCN(CCCOc2ccc(F)cc2)CC1OC` (stereo not given): “inactive”; `NC(N)=NCCC[C@H](N)C(=O)O`: “inactive”.
`COc1cc2c(cc1OC)C(C(C(=O)N(CCc1ccc(OC)c(OC)c1OC)CCc1ccc(OC)c(OC)c1OC)c1ccccc1)=NCC2` (stereo not given): the Potency entry is “inactive”.
As for `Nc1c2c(nc3ccccc13)CCCC2`, the entry is “inactive”.
As for `CCCCCCCCCCCCOS(=O)(=O)O`, the entry is “inactive”; as for `CC[N+](CC)(CC(=O)Nc1c(C)cccc1C)Cc1ccccc1`, “inactive”; as for `CC(COc1ccccc1)NC(C)C(O)c1ccc(O)cc1` (stereo not given), “inactive”.
Next, `CCOc1ccc(C(=O)OCCN(CC)CC)cc1`: “inactive”.
With `CC(=O)/C=C/C=C1/C2CCC(C2)C1(C)C` (stereo not given), the Potency entry is “inactive”.
Consider `NCCNc1cccc2ccccc12`, for which the Potency result was “inactive”.
`CCCC(=O)O[C@]1(C(=O)CC)CC[C@H]2[C@@H]3CCC4=CC(=O)CC[C@]4(C)[C@H]3[C@@H](O)C[C@@]21C`: the Potency entry was “inactive”.
